The results in this text go back to PubChem BioAssay.

The list shows a part of the results. Activity calls are given as the source filed them.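 The calls were made as follows, unless noted: active = mean inhibition across four replicates of at least 40 percent at the single tested concentration; inactive = the rest.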

Usually inhibition stands for the change of the read-out against control, counted positive when it falls.

The nature of one test: HIF-2a reporter inhibitor retest, confirmation, luminescence, 786-0 RCC cells (AID 651580). To be noted: HIF-2a luciferase reporter luminescence, overnight, at 18.8 µM, active compounds read high.
For `CCC(C)(O)C(=O)OC1C(=O)OC2CC3C(C)=CC(=O)C(O)C3(C)C3C4(O)OCC23C1C(C)C4O` (stereo unspecified), the inhibition was 55.2% (active).
With `CCOC(=O)[C@]12Cc3ccccc3[C@H]1N(C1CCCCC1)C(=O)c1cc(OC)ccc12`, the inhibition is 93.2% (active).
Regarding `COC1C(O)C(C)OC(OC2CCC3(C=O)C(CCC4C3CCC3(C)C(C5=CC(=O)OC5)CCC43O)C2)C1O` (stereo unspecified), the inhibition is 40% (inactive).

A further test is described as follows: HIF-1a luciferase reporter signal reduction – MiaPaCa-2 cells, single concentration, counter-screen for HIF-2a inhibitor project, confirmation (AID 651589;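 active = mean inhibition of the reporter signal across four replicates at the single tested dose of 50% or more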). To be noted: MiaPaCa-2 HIF-1a luciferase reporter, desferoxamine, overnight; at 18.8 µM; active compounds read high. (Reporter assays use an easily measured gene product as a stand-in for the process of interest.)
With `CCC(C)(O)C(=O)OC1C(=O)OC2CC3C(C)=CC(=O)C(O)C3(C)C3C4(O)OCC23C1C(C)C4O` (stereo unspecified), the inhibition was 101% (active).
On to `CCOC(=O)[C@]12Cc3ccccc3[C@H]1N(C1CCCCC1)C(=O)c1cc(OC)ccc12`, for which the inhibition is 106% (active).
Regarding `COC1C(O)C(C)OC(OC2CCC3(C=O)C(CCC4C3CCC3(C)C(C5=CC(=O)OC5)CCC43O)C2)C1O` (stereo unspecified), the inhibition was 105% (active).
